The list is not random: actives were taken first. Their share in the collection is about 6.6%.
MPTP block: blocks calcium-induced mitochondrial swelling | isolated mouse mitochondria, Ca2+ swelling absorbance, 30 min | 1.4% of 360,000 active | inhibition, % at 10 µM;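 active = inhibition of 50% or more, scaled per plate between neutral and stimulator controls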;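 note: 0% = DMSO wells given calcium and 100% = 1 mM EGTA wells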
Mdm2 MdmX PPI: disrupts the human Mdm2-MdmX interaction. SaOS-2 split-luciferase Mdm2/MdmX complementation, luminescence. inhibition, % at 8 µM. 3% of 330,000 active. AID 485346;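 active = inhibition of at least 50% at 8 µM in the primary screen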
Beta apoptosis: beta cell apoptosis inhibition | INS-1E cytokine-induced death, ATP luminescence, 48 h; percent of positive-control rescue, neutral wells zero | protection from apoptosis, % (concentration not given with the values) | 0.8% of 300,000 active;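 active = Every replicate reaches about 75%, or at least half do and their mean reaches it too, limit read from the data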;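 note: 0% = cytokine-treated negative control wells and 100% = positive control rescue; higher means more ATP so stronger rescue from cytokine killing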
CSC inhib: blocks cancer stem cells. inhibition, % at 7.5 µM. 1.1% of 300,000 active. cancer stem cell-like cells viability, luminescence. AID 2717; in the data active = inhibition above about 75%; tested in HMLE shEcad cells
GRIN3A LBD mod: modulators (binders) of human NR3A ligand-binding domain. NR3A LBD differential scanning fluorimetry, Tm shift; 0% = protein alone, 100% = glycine-bound protein. Tm shift relative to glycine control, % at 25 µM. 2.5% of 340,000 active;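 active = melting temperature shift of at least 10% of the positive control shift, at one fixed dose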
Gli-Sufu antag: blocks Gli-Sufu signaling in a luciferase reporter. Sufu-KO-LIGHT fibroblasts, Gli luciferase reporter luminescence. inhibition, % at 5 µM. 0.74% of 340,000 active;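 active = inhibition above about 55%, limit read from the data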;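 note: 0% = DMSO-treated cells and 100% = wells with medium but no cells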
* marks the source's active call; other numbers are inactive results; x = not tested or not shown; + = active, no number.

SMILES	MPTP block	Mdm2 MdmX PPI	Beta apoptosis	CSC inhib	GRIN3A LBD mod	Gli-Sufu antag
COC(=O)c1ccc(COc2ccccc2/C=N/NS(=O)(=O)c2ccc(C)cc2)cc1	0.6	48.4	-5.5	x	2.6	2.7
O=C(N/N=C/c1ccc([N+](=O)[O-])o1)C1CCCC1	1.8	7.7	7.5	12.3	-1.3	20.6
O=S(=O)(c1ccc(SCCOc2ccc(F)cc2)nc1)N1CCCC1	-0.8	27.1	-4.9	19.0	14.1*	-4.8
CC(=O)c1cccc(Nc2nc(-c3ccccc3)nc3ccccc23)c1	14.8	0.8	x	4.8	23.1*	1.5
CNC[C@H]1Oc2cc(Br)ccc2S(=O)(=O)N([C@H](C)CO)C[C@H]1C	-0.8	x	x	x	x	x
Oc1ccc(-c2nc3ccccc3s2)cc1	5.7	-305.6	-0.9	24.9	14.9*	-73.3
Cc1ccc(COc2ccc(/C=N/NC(=O)c3nnn(-c4nonc4N)c3COc3ccc(F)cc3)cc2)cc1	2.3	41.2	0.9	12.4	21.1*	-9.7
COC(=O)[C@@]12C[C@@H](CC(=O)N3CCSCC3)C(=O)N(Cc3cccc4ccccc34)C1=CCC(C)(C)C2	-1.8	x	x	x	x	x
Cn1c(=O)n(Cc2ccc(F)cc2)c(=O)c2c1nc1n2CCCN1C1CCCCC1	-1.6	43.1	10.7	78.2*	-5.5	11.9
CC(C)N1CCC(C)(C(=O)Nc2cccc3c2CCCC3)C1 (stereo unspecified)	1.1	x	x	x	x	x
Cc1ccc(NC(=O)CCS(=O)(=O)c2ccc3c(c2)NC(=O)C(C)S3)nc1 (stereo unspecified)	-0.9	11.9	-8.7	-9.7	6.6	-4.5
O=C(O)c1ccc(C=NN=C2c3ccccc3-c3ccccc32)cc1	-0.4	x	x	x	28.4*	16.0
COc1ccc(/C=N/Nc2nonc2N)cc1	-0.4	-7.6	5.5	-15.8	17.3*	-8.8
COc1cc(-c2ccc3c(=O)c4ccccc4n(C)c3c2)cc(OC)c1OC	0.4	36.0	12.2	93.3*	-27.8	27.3
CCc1ccc2[nH]c3nc(N/N=C/c4cccc(O)c4)nnc3c2c1	1.4	7.6	-2.2	97.6*	17.6*	28.5
O=C(NCCc1ccccc1)C(c1cccs1)N(C(=O)c1csnn1)C1CC1 (stereo unspecified)	2.9	16.2	2.0	-5.6	-1.2	-8.3
Cc1cccc(NC(=O)c2oc(=O)c3ccccc3c2-c2ccccc2)c1C	7.6	8.5	9.4	4.8	15.9*	0.8
CCOC(=O)c1ccc(NC(=O)CC2S/C(=N/N=C/c3c[nH]c4ccccc34)NC2=O)cc1 (stereo unspecified)	1.0	35.0	-6.0	88.4*	29.1*	-0.7
COc1ccc(NC(=O)c2cccc3ccccc23)cc1	0.5	29.6	2.9	28.6	21.8*	-50.5
Cc1nc2ccccn2c1-c1csc(Nc2cccc(O)c2)n1	18.5	x	x	x	2.1	7.4
CCOc1cc(/C=N/NC(=O)c2nn(C)cc2Br)ccc1OCc1ccccc1	1.9	-8.2	10.9	-5.0	10.2*	-1.7
CCN(CC)CCN1C(=O)C(=O)/C(=C(/O)c2c(C)[nH]c(C(=O)OC)c2C)C1c1ccc(C)o1 (stereo unspecified)	4.3	8.9	-4.2	-11.7	1.1	-2.0
O=C(CNC(=O)c1ccccc1)NCCCSc1ccccc1	-0.5	-7.0	-4.3	5.1	0.4	3.6
CC(=O)c1ccc(NC(=O)C(C)OC(=O)c2ccc(NS(=O)(=O)c3ccc(F)c(F)c3)cc2)cc1 (stereo unspecified)	5.2	2.5	3.0	4.8	11.2*	2.3
Cc1[nH]n(-c2ccccc2)c(=O)c1C(c1cccc([N+](=O)[O-])c1)c1c(C)[nH]n(-c2ccccc2)c1=O	40.6	11.8	2.0	-1.4	-3.0	3.8
SMILES	MPTP block	Mdm2 MdmX PPI	Beta apoptosis	CSC inhib	GRIN3A LBD mod	Gli-Sufu antag
COn1c(-c2ccccc2)nc2c1CCc1c-2no[n+]1[O-]	0.3	20.6	-4.5	6.3	12.8*	-18.9
Cc1ccc(C(=O)OCC(=O)N(CC(C)C)c2c(N)n(Cc3ccccc3)c(=O)[nH]c2=O)cc1[N+](=O)[O-]	0.7	24.6	-3.4	-8.3	-0.4	2.3
C/C(=N\NC(=O)CCc1ccccc1)C1C(=O)c2ccccc2C1=O	13.6	30.6	17.5	7.9	-3.4	14.0
C/C(=N/Nc1ccc(C(=O)c2c(C)cc3ccccn23)cc1[N+](=O)[O-])c1ccc(O)cc1	5.2	x	x	x	11.0*	-0.2
N=c1c2c(n(Cc3ccccc3)c3c1CCC3)CCC2	9.0	34.4	35.7	-3.9	-1.2	-4.4
Cn1ccnc1SCC(=O)c1ccc([N+](=O)[O-])cc1	-2.3	1.8	3.2	-7.4	-1.5	-0.5

Screening results (PubChem)
